# Sampled rows, rich in hits. Any-hit rate of the full collection: about 3.5%.
# Autofluor counter – flagged as autofluorescent in microsphere protease counterscreen; 3.1% of 360,000 active; compound autofluorescence counterscreen, microsphere flow cytometry; hits give high values; AID 624483; fluorescence intensity (test concentration not listed); in the data active = fluorescence intensity above about 16000; inconclusive = no clear call, values can overlap the other calls
# BJeLR lethal – BJeLR cell viability loss; BJeLR (HRASV12) viability, CellTiter-Glo ATP luminescence, 48 h; inhibition, % (concentration not given with the values); 0.17% of 300,000 active; AID 1554; in the data active = inhibition above about 50%; inconclusive = no clear call, values can overlap the other calls
# BoNT F protease – inhibitors of Botulinum neurotoxin F light chain protease; Multiplex microsphere protease cleavage assay, flow cytometry; inhibition, % at 10 µM; 0.22% of 360,000 active; AID 588497; in the data active = inhibition above about 35%, passing the limit was not always enough; inconclusive = no clear call, values can overlap the other calls
# BoNT A protease – BoNT A light chain protease inhibition | multiplex microsphere protease substrate cleavage, flow cytometry | inhibition, % at 10 µM | 0.17% of 360,000 active
# Anthrax LF prot – inhibitors of Bacillus anthracis lethal factor protease. 0.12% of 360,000 active. multiplex microsphere protease cleavage assay, LF. inhibition, % at 10 µM. P15917
# Hits are given with their value; - = inactive; ? = inconclusive; . = no result given. Cut-off read from the data, not from the text of the source, unless noted: active = inhibition above about 30%; inconclusive = no clear call, values can overlap the other calls; inactive = below that.
SMILES,Autofluor counter,BJeLR lethal,BoNT F protease,BoNT A protease,Anthrax LF prot
O=C(c1ccc(S(=O)(=O)N2CCOCC2)cc1)N1CCN(c2cccc(Cl)c2)CC1,24247,-,-,-,-
CCn1c(SCC(=O)N2CCCC2)nc2ccccc2c1=O,19212,-,-,-,-
Cc1ccc(S(=O)(=O)NC(CC(=O)O)c2ccco2)cc1 (configuration not stated),16531,-,-,?,-
c1ccc2c(CCNc3ncnc4nc[nH]c34)cccc2c1,-,-,-,-,-
S=C(Nc1cccc(Cl)c1)N1CCOCC1,22806,-,-,-,-
Cc1ccccc1CC(=O)Nc1ccc(S(=O)(=O)N2CCOCC2)cc1,-,-,-,-,-
CC(=O)c1cccc(NC(=O)c2cccc3ccccc23)c1,-,-,-,-,-
C[C@@H](NC(=O)[C@@H]1CCCN1C(=O)[C@@H]1CCCN1C(=O)c1ccc(Cl)cc1)c1ccccc1,-,.,-,-,-
CCn1c(SCc2nc(CC(=O)Nc3ccccc3OC)no2)nnc1-c1cccs1,22928,-,-,-,-
Cc1cccc(NC(=S)N(CCN(C)C)C(C)c2ccccn2)c1 (configuration not stated),22805,-,-,-,-
CCCCNC(=S)N/N=C1\C(=O)c2cccc3cccc1c23,20454,-,-,-,-
COc1cc(C)nc(N(C)S(=O)(=O)c2ccccc2Cl)n1,-,-,-,-,-
C=CCn1c(Cc2cccs2)nnc1SCC(=O)Nc1cccc(OC)c1,16319,-,-,-,-
CC1=C(C(=O)N(C(C)C)C(C)C)CC(CC(=O)NC(c2ccccc2)c2ccccc2)C(=O)N1Cc1ccc(F)cc1 (configuration not stated),-,.,-,-,-
CCOC(=O)c1cc(C(=O)Nc2ccc(C)c(F)c2)nn1C,21479,-,-,-,-
CC(=O)N1CCc2cc(S(=O)(=O)NC(CC(C)C)C(=O)N3CCn4c3nc3ccccc34)ccc21 (configuration not stated),21252,-,-,-,-
CC(=O)Nc1ccc(S(=O)(=O)N(CC(=O)O)Cc2ccccc2)cc1,-,-,-,-,-
COc1ccc(CCNC(=O)C2CCCN(Cc3nc(-c4ccccc4C)oc3C)C2)cc1OC (configuration not stated),21174,-,-,?,-
CCCCOC(=O)n1c(SCC(=O)N(C)C)nc2ccccc21,20862,-,-,-,-
CCN(CC)c1ccc(/C=N/N2CCN(Cc3cccc4ccccc34)CC2)c(O)c1,23476,-,-,-,-
CC1CCCN(C(=O)c2cc(F)c(F)cc2Cl)C1 (configuration not stated),22587,-,-,-,-
COc1ccc(/C=N/N2CCN(Cc3ccc(C)cc3)CC2)cc1Br,-,-,43,-,-
Cc1ccc(NC(=O)CN(Cc2ccccc2)S(C)(=O)=O)cc1C,20638,-,-,-,-
Cc1ncoc1C(=O)Nc1ccc(Oc2ccccc2)cc1,19937,-,-,-,-
Cc1ccc([C@H]2N[C@]3(CCCN(Cc4ccc(Br)cc4)C3=O)[C@H]3C(=O)N(Cc4ccccc4)C(=O)[C@@H]23)cc1,-,.,-,-,-
SMILES,Autofluor counter,BJeLR lethal,BoNT F protease,BoNT A protease,Anthrax LF prot
Cc1cccc(-n2c(CNC(=O)COc3ccccc3)nnc2SCC(=O)Nc2nccs2)c1,-,.,-,-,-
Cc1cccc(OCC(=O)Nc2c3c(nn2C(C)(C)C)CS(=O)(=O)C3)c1,-,-,-,-,-
Cc1cccn2c(=O)c3cc(C(N)=S)c(=N)n(CCCOC(C)C)c3nc12,-,-,-,41.1,-
O=C(NCc1cc(Cl)cc(Cl)c1)c1ccc2nc([C@@H]3O[C@H](CO)[C@@H](O)[C@H]3O)[nH]c2c1,-,.,-,-,-
Cc1ccc(-c2nnc(SCC(=O)OC(C)C)n2N)cc1,-,-,-,-,-
CCc1sc(C(=O)Nc2ncccc2O)cc1C,-,-,-,-,-
O=C1CC(c2ccccc2)CC2=C1C1(CCCC1)N=C(Nc1nc3ccccc3o1)N2 (configuration not stated),-,.,-,-,-
Cc1c(C=O)c2ccccn2c1C(=O)c1ccccc1,-,-,-,-,-
CC1=C(C(=O)OC(C)C)C(c2ccc(F)cc2)NC(=O)N1 (configuration not stated),16191,-,-,-,-
Cc1cc(C)n(-c2ncc3c(n2)N(CCO)CCOC3=O)n1,-,-,35.0,-,-
CCOc1ccc(N(CC(=O)Nc2ccc(OC)cc2)S(=O)(=O)c2c(C)noc2C)cc1,-,-,-,-,-
NC(=O)c1cnccc1C=Cc1ccccc1,-,.,-,-,-
